The record followed here is PubChem BioAssay (NCATS).

In test [1] the target is Lysosomal acid glucosylceramidase (Homo sapiens) (UniProt P04062). Nature of the test: Glucocerebrosidase-p2 (AID 348; in the data active means potency below about 10 µM; further: potency means the concentration at half of the fitted maximal effect). Particulars: purified GBA, blue fluorogenic substrate, 40 min. Summed up: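 Compounds titrated from 0.6 nM upwards against 0.2 nM enzyme in pH 5.9 citric acid/KH2PO4, taurocholate, tween-20; blue fluorogenic substrate 80 uM, 40 min room temperature, stopped and read Ex 365/Em 440 for AC50.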
Lysosomal acid glucosylceramidase (Homo sapiens), sequence (P04062 whole entry, looked up): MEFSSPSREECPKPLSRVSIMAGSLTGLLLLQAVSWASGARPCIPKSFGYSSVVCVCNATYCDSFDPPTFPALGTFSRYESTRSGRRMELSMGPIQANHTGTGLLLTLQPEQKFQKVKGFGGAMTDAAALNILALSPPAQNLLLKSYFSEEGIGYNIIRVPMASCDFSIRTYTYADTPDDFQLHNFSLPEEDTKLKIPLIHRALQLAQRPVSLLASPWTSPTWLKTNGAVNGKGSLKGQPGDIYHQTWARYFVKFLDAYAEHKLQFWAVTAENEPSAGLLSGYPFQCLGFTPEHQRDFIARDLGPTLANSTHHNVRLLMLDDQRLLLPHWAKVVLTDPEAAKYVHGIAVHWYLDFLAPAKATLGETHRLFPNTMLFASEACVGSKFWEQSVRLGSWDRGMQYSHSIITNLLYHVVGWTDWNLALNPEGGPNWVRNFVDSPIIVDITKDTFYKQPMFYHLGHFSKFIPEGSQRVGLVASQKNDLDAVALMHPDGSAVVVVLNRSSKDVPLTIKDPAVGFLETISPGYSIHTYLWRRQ

A short description of test [2]: AP1 Signaling Pathway (AID 357; active means well fitted curve in either direction with a large enough effect, not every such curve was filed as active; further: on the % scale 0 is the no-effect control and ±100 the full control effect). The conditions noted are these: ME-180 AP-1-bla reporter, EGF-induced, beta-lactamase ratio, 5 h; at 7.69 µM (top of the series) unless noted. Summed up:
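AP-1-bla ME-180 cells with beta-lactamase reporter under AP-1 response element, stimulated with EC50 EGF; compounds titrated, 5 hours at 37 degrees Celsius. CCF4 read at 460/530 nm ratio; positive and negative modulators judged by AC50.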

For test [3], the target named is Glucocorticoid receptor (Homo sapiens) (UniProt P04150). Nature of the test: GR-GFP Redistribution (AID 450;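 active means compounds whose dose series gives a full or clear partial fitted curve of increased nuclear translocation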; further: potency means the concentration at half of the fitted maximal effect). Particulars: U2OS GR-GFP nuclear translocation, laser cytometry, 2 h.
Glucocorticoid receptor (Homo sapiens), sequence (P04150 whole entry, looked up, the tested form may be a part): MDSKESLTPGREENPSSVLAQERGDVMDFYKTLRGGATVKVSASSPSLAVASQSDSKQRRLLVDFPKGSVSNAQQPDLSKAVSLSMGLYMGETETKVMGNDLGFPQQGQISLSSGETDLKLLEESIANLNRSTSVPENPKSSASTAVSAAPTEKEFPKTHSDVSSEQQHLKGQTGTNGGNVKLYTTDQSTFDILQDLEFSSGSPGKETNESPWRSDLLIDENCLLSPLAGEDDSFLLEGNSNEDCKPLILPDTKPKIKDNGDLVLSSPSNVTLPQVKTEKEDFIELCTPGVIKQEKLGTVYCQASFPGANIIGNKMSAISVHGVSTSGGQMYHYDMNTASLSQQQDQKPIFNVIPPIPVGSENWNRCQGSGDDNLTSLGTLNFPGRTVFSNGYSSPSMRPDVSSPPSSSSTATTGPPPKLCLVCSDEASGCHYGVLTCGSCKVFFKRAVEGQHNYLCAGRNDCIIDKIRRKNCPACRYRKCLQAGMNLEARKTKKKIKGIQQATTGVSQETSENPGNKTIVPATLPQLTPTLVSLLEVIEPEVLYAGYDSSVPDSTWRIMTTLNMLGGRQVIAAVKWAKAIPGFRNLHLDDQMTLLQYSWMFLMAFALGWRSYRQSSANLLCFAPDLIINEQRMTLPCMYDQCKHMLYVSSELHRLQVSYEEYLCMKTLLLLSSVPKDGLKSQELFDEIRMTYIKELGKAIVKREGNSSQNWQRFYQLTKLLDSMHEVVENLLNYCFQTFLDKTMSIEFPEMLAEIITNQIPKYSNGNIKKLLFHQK
The target is the same in test [4]. Nature of the test: GR-EFC Redistribution (AID 451; calls by dose curve; further: potency means the concentration at half of the fitted maximal effect). The conditions noted are these: CHO-K1 GR-EFC translocation, beta-gal luminescence, 2 h. Put shortly: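 Translocation of GR-ED fusion to nuclear EA restores b-gal, read by luminescence after 1 h room-temperature detection. Engineered CHO-K1 biosensor cells, 1,000/well, exposed 2 h at 37 C to titrations up to 46 uM final.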

Test [5] has as its target Mitogen-activated protein kinase 10 (Mus musculus) (UniProt Q61831). The test can be described thus: JNK3 AlphaScreen Assay (AID 530; active means well fitted curve in either direction with a large enough effect, not every such curve was filed as active;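 further: kinase came from lysate of stimulated human HepG2 cells; signal reports phosphorylation of biotinylated GST-cJun 1-79 at Ser73 with 10 µM ATP; on the % scale 0 is the no-effect control and ±100 the full control effect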). Put shortly:
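Compound titrations were preincubated 15 minutes at room temperature with substrate, antibody and pre-activated JNK3-containing HepG2 lysate. Reactions were started with 10 uM ATP and stopped with EDTA-containing bead buffer for AlphaScreen detection.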
In general terms: Alpha assays give light when donor and acceptor beads are brought close together.

Test [6] concerns the target Cytochrome P450 3A4 (Homo sapiens) (UniProt P08684). Nature of the test: qHTS Assay for Activators of Cytochrome P450 3A4 (AID 885). Further: nearly all actives have a fitted effect of over 65% in size. Summed up: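 Human CYP3A4 (20 nM) with Luciferin-PPXE at 25 uM (its KM) in 200 mM KPO4; 10 min compound preincubation, then NADPH regeneration and 60 min reaction at RT. Luciferin read by luminescence; normalized to 57 uM ketoconazole full inhibition.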

The nature of test [7]: qHTS Assay for Lipid Storage Modulators (AID 1519; calls by dose curve). Particulars: Drosophila S3 cells, BODIPY lipid droplet/cell ratio, laser cytometry, cells loaded with oleic acid; for activity change, negative = inhibition: at 57.5 µM (top of the series). Summed up: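 Cells seeded at 5,000 per well were treated with compounds over a concentration series and loaded with oleic acid (400 uM, as added). Lipid droplet fluorescence (488 nm excitation, 500-530 nm channel) was read by laser-scanning cytometry and normalized to 20 uM Triacsin C.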
For orientation: In qHTS, concentration-response curves come from the screen itself.

Test [8] is described as follows: Primary qHTS for small molecule stabilizers of the endoplasmic reticulum resident proteome: Secreted ER Calcium Modulated Protein (SERCaMP) assay (AID 1508630). Further: on the % scale 0 is the no-effect control and ±100 the full control effect. Put shortly:
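GLuc-SERCaMP-expressing SH-SY5Y cells, pretreated 16 h with compound, are challenged with thapsigargin to empty ER calcium stores; after 4 h, coelenterazine is added directly to the medium and luminescence is imaged.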

The target in test [9] is Rap guanine nucleotide exchange factor 3 (Homo sapiens) (UniProt O95398). Nature of the test: Confirmatory qHTS for agonist of cAMP-regulated guanine nucleotide exchange factor 3 (EPAC1) (AID 1645881).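 Further: EPAC1 catalysed release of BODIPY-GDP from Rap1B seen as fluorescence loss; 100% = effect of cAMP agonist control; nearly all actives have a fitted effect of over 75% in size.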
The target of test [10] is Rap guanine nucleotide exchange factor 4 (Homo sapiens) (UniProt Q8WZA2). Nature of the test: Confirmatory qHTS for antagonist of cAMP-regulated guanine nucleotide exchange factor 4 (EPAC2) (AID 1645885). Further: potency means the concentration at half of the fitted maximal effect; nearly all actives have a fitted effect of over 25% in size.
Rap guanine nucleotide exchange factor 4 (Homo sapiens), sequence (Q8WZA2 whole entry, looked up): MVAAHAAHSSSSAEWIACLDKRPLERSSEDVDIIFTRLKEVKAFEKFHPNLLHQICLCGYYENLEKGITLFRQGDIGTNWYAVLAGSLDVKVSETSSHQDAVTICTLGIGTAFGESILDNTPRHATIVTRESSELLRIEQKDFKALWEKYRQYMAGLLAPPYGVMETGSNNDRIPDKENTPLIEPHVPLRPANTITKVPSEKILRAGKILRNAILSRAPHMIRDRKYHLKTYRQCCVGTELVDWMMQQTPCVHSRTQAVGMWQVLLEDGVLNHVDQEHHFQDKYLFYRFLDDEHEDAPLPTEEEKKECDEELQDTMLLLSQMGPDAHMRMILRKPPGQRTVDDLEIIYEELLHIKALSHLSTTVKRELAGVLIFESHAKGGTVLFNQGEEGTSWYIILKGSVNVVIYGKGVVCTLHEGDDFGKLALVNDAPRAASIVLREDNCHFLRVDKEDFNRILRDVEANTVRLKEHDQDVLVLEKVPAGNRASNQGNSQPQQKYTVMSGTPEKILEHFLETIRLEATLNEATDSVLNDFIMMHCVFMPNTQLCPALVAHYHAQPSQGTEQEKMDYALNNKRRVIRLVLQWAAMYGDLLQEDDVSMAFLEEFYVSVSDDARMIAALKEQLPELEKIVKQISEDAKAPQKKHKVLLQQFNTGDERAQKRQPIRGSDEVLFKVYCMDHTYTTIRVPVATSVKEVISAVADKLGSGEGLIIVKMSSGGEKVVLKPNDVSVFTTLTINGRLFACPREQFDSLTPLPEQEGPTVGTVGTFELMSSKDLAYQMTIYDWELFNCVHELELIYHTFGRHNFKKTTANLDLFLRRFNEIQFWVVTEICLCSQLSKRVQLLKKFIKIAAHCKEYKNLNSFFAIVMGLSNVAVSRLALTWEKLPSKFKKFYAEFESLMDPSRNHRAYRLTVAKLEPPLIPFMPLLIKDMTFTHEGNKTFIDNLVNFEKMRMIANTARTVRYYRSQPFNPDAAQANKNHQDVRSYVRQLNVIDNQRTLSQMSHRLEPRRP
In test [11] the target is Cytochrome P450 1A2 (Homo sapiens) (UniProt P05177). Nature of the test: p450-cyp1a2 (AID 410; calls by dose curve; further: potency means the concentration at half of the fitted maximal effect). Put shortly: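 Luminescent readout of luciferin formed from Luciferin-ME by human CYP1A2; data normalized against complete inhibition by 57 uM furafylline. Enzyme 20nM, substrate 100uM at Km, 100mM KPO4 buffer, 60 min reaction at room temperature.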
Cytochrome P450 1A2 (Homo sapiens), sequence (P05177 whole entry, looked up): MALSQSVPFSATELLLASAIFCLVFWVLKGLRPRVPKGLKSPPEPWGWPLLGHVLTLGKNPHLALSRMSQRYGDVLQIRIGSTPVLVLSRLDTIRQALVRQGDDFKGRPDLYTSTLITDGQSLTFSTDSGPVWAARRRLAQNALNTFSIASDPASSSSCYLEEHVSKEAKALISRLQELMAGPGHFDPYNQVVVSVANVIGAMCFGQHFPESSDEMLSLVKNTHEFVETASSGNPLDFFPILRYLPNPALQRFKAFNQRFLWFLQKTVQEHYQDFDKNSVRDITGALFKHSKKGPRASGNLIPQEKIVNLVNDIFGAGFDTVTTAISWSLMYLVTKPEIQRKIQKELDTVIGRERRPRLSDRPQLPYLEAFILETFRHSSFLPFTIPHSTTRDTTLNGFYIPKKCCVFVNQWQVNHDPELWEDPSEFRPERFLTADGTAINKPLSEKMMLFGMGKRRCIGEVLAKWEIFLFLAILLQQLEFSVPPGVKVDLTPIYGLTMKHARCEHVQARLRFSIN
A short description of test [12]: NFAT Signaling Pathway (AID 444; active means well fitted curve in either direction with a large enough effect, not every such curve was filed as active;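 further: carbachol stimulus at about its EC50 of 1 µM final; on the % scale 0 is the no-effect control and ±100 the full control effect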). Particulars: Jurkat NFAT-bla M1, carbachol, beta-lactamase ratio, 5 h; at 7.69 µM (top of the series) unless noted. Summed up: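 Read-out: CCF4 FRET ratio (460 nm/530 nm) after 1 h RT dye loading, used for %activity and AC50 from titration series. Cells: Jurkat NFAT-β-lactamase/M1 line, treated with compound plus 1 uM carbachol for 5 h, 37 °C.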

The nature of test [13]: Stat Signaling Pathway (AID 446; active means well fitted curve in either direction with a large enough effect, not every such curve was filed as active). The conditions noted are these: ME-180 (cervical carcinoma) SIE beta-lactamase reporter, IL-6 stimulated, 5 h; at 7.69 µM (top of the series) unless noted. Summed up:
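ME-180 cells carrying a SIE-driven beta-lactamase reporter are stimulated with 40 pM IL-6 for 5 h at 37C in the presence of compound. The 460/530 nm FRET substrate ratio is read after 2.5 h at RT. Data are normalised to 300 pM IL-6 and to 125 nM JAK inhibitor controls.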

For test [14], the target named is 3',5'-cyclic-AMP phosphodiesterase 4B (Homo sapiens) (UniProt Q07343). The test can be described thus: qHTS Assay for Inhibitors of PDE-IV (AID 607; active means well fitted activation curve with a large enough effect in the main read-out, with a control signal flat, not every such curve was filed as active; further: % of control where 0% means no effect). Put shortly: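 HEK293 ACTOne cells with CNG channel (1000/well), endogenous PDE4; membrane potential dye, compounds up to 22.9 uM final. Fluorescence Ex 535/Em 590; RO 20-1724 (100 uM final) as reference.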
3',5'-cyclic-AMP phosphodiesterase 4B (Homo sapiens), sequence (Q07343 whole entry, looked up): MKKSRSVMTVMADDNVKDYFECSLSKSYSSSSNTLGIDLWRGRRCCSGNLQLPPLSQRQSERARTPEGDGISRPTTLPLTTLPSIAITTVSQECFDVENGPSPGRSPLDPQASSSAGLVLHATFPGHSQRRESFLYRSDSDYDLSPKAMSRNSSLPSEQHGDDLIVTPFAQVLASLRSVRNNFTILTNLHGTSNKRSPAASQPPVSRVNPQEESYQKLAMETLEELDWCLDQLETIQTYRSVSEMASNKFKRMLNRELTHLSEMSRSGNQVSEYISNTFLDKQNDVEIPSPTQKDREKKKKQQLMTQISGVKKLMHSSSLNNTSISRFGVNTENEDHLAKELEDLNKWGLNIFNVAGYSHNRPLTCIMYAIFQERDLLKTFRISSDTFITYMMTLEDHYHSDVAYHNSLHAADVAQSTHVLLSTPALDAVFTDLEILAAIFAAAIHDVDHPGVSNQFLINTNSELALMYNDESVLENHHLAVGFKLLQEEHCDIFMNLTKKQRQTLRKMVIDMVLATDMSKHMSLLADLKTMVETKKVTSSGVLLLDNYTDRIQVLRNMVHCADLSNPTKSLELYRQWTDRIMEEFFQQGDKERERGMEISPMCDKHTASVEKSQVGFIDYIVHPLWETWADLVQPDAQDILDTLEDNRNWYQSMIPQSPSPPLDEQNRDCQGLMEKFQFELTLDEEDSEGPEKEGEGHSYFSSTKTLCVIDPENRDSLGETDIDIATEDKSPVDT
The target of test [15] is Dual specificity protein kinase CLK4 (Homo sapiens) (UniProt Q9HAZ1). The test can be described thus: qHTS Assay for Inhibitors of CDC-like Kinase 4 (Kinase-Glo Assay) (AID 1770). Further: nearly all actives have a fitted effect of over 65% in size. Further: potency means the concentration at half of the fitted maximal effect. Put shortly:
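Luminescent ATP-depletion read-out (Kinase-Glo) after 4.5 h room-temperature reaction of Clk4 (25 nM final) with RS peptide (100 uM) and ATP (1 uM), pH 7.5 Tris buffer with MgCl2 and DTT.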

Test [16] has the same target. Nature of the test: qHTS Assay for Inhibitors of CDC-like Kinase 4 (ADP-Glo Assay) (AID 1771). Further: nearly all actives have a fitted effect of over 70% in size. Further: potency means the concentration at half of the fitted maximal effect. Put shortly: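 Luminescence from ADP-Glo reports ADP produced by 25 nM Clk4 acting on 100 uM RS repeat peptide with 1 uM ATP over 1 hr at room temperature; residual ATP is depleted before ADP is converted to ATP for detection.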
For test [17] the target is unchanged. The test can be described thus: qHTS Assay for Inhibitors of CDC-like Kinase 4 (ADP-FP Assay) (AID 1795).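 Further: recombinant human CLK4 phosphorylating RS repeat peptide at 1 µM ATP; on the % scale 0 is the no-effect control and ±100 the full control effect; nearly all actives have a fitted effect of over 60% in size.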 Summed up: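 Kinase activity was measured as ADP production using Transcreener orange tracer (4 nM) and ADP antibody (1 ug/mL) fluorescence polarization, with ADP calculated from a calibration curve. The 1 h reaction contained 6.25 nM Clk4, 1 uM ATP and 100 uM RS peptide at pH 7.5 with Mg2+.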

In test [18] the target is Ubiquitin carboxyl-terminal hydrolase 1 (Homo sapiens) (UniProt O94782). Nature of the test: Inhibitors of USP1/UAF1: Pilot qHTS (AID 504865). Further: nearly all actives have a fitted effect of over 35% in size. Further: potency means the concentration at half of the fitted maximal effect. Put shortly: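 Deubiquitinase activity followed as kinetic rhodamine fluorescence release from 150 nM Ub-Rho. 1 nM USP1/UAF1 with compound, after 15 min room-temperature preincubation, in HEPES pH 7.8 buffer containing TCEP, EDTA, BSA and Tween-20.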
Ubiquitin carboxyl-terminal hydrolase 1 (Homo sapiens), sequence (O94782 whole entry, looked up): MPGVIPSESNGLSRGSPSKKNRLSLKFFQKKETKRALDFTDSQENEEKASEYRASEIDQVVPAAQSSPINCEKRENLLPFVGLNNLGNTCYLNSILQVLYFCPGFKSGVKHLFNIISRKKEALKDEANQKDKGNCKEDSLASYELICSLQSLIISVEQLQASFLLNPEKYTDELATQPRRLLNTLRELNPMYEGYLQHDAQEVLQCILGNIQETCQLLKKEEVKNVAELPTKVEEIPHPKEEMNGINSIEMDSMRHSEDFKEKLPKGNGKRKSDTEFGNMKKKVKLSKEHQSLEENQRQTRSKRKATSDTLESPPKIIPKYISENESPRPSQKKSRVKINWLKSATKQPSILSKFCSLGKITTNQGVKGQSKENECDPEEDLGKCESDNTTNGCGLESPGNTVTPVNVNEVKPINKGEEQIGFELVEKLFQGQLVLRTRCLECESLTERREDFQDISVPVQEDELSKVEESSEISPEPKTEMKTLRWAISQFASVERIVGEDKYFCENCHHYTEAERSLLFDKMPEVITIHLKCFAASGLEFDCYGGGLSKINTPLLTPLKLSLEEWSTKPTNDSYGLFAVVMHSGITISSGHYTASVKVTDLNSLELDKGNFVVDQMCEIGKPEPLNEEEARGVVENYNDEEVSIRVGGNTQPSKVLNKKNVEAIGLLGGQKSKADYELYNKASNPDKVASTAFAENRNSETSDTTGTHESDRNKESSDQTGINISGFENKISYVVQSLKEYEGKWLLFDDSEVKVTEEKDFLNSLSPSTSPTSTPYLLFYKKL

Test [19] addresses Rap guanine nucleotide exchange factor 4 (Homo sapiens) (UniProt Q8WZA2). Nature of the test: Confirmatory qHTS for agonist of cAMP-regulated guanine nucleotide exchange factor 4 (EPAC2) (AID 1645884).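 Further: nucleotide exchange releases bodipy-GDP from Rap1 and this lowers its fluorescence; on the % scale 0 is the no-effect control and ±100 the full control effect; nearly all actives have a fitted effect of over 65% in size.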
Setting [20] is: measured here: cell count channel max response.
The mark [21] stands for this setting: measured here: lipid channel max response.

Records with an inconclusive call do not appear. The source made the active and inactive calls. Unless noted, the call rests on the fitted dose curve; in most records, active means well fitted curve in the direction sought with a large enough effect; inconclusive means small, poorly fitted or top-dose-only effect, or another doubt; inactive means no such curve, though single readings can be large; an effect the other way counts as inactive or inconclusive.

Dual specificity protein kinase CLK4 (Homo sapiens), sequence (Q9HAZ1 whole entry, looked up): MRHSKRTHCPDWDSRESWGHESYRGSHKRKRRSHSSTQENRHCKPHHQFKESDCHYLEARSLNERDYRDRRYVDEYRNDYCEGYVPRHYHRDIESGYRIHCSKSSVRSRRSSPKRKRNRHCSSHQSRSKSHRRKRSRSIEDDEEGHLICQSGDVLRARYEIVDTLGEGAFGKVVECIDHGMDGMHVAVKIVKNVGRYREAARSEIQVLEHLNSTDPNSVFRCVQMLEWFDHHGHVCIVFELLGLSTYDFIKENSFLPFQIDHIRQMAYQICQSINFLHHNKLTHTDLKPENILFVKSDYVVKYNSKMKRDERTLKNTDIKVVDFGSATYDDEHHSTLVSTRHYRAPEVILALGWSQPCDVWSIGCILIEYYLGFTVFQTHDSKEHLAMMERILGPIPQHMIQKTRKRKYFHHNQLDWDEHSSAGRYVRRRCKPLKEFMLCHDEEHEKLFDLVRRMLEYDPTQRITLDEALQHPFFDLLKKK

For `O=c1c(-c2cc(F)cc(F)c2)nc2cnc(N3CCNCC3)nc2n1Cc1cccs1`, the Potency in test [1] is > 11.4 µM (inactive); in test [3], > 9.22 µM (inactive); in test [4] it was > 46 µM (inactive); in [10] it was 55.5 µM (active). For the same compound, the values for the activity change, negative = inhibition in test [2] and in test [7] were 98% [activator] (active) and -29.8% (inactive), respectively. The outcome in test [5] and in test [9] was inactive. Further, the Potency entry in test [6] and in test [8] was “inactive” in each case. Moreover, the max response in [7] (setting [20]) is -11.3%; in test [7] (setting [21]) it was -33.5%.
As to `Cc1noc(C)c1-c1cc(N(C)Cc2ccco2)ncn1`, the Potency is > 11.4 µM (inactive) in [1], 3.16 µM (active) in test [11], > 46 µM (inactive) in test [3] and > 46 µM (inactive) in test [4]. In addition, the activity change, negative = inhibition in [2] is 1.26% (inactive); in [12], -16% (inactive); in test [7] it was 2.86% (inactive). Moreover, the activity, negative = inhibition in test [13] was 6.33% (inactive). In addition, the outcome in [5] was inactive. The Potency entry in test [14], in test [15], in [16], in [17], in [18] and in test [8] was “inactive” in each case. Also, the figures for the max response in test [7] (setting [20]) and in [7] (setting [21]) were 13.8% and 17.9%, respectively.
Consider `CC(=O)NCCNc1cc(-c2ccccc2C(F)(F)F)ncn1`, for which the Potency in test [1] was > 11.4 µM (inactive); in [11], 25.1 µM (active); in test [3], > 46 µM (inactive); in [4] it was > 46 µM (inactive). Besides, the activity change, negative = inhibition is 9.07% (inactive) in test [2], 15.3% (inactive) in test [12] and 0.0704% (inactive) in test [7]. The activity, negative = inhibition in test [13] was 6.62% (inactive). Moreover, the result in [5] was inactive. Also, the Potency result in test [14], in test [15], in test [16], in test [17], in test [18] and in test [8] was “inactive” each time. For the same compound, the max response in [7] (setting [20]) is 5.19%; in test [7] (setting [21]), 3.95%.
Turning to `O=c1c(-c2ccc(F)c(F)c2)nc2cncnc2n1C1CC1`, the Potency in [1] is > 11.4 µM (inactive); in test [11], 0.1 µM (active); in test [3], > 9.22 µM (inactive); in test [4], > 46 µM (inactive). Besides, the activity change, negative = inhibition was 3.77% (inactive) in test [2], 7.2% (inactive) in [12] and 8.82% (inactive) in test [7]. The activity, negative = inhibition in test [13] was -6.38% (inactive). Besides, the compound was called inactive in [5]. The Potency entry in test [14], in test [15], in test [16], in [17], in test [18] and in [8] was “inactive” each time. Moreover, the max response stood at 20.3% in test [7] (setting [20]) and 27.4% in test [7] (setting [21]).
In the case of `FC(F)(F)c1ccccc1-c1nc(N2CCOCC2)c2ccccc2n1`, the Potency in [1] is > 11.4 µM (inactive); in test [3], > 46 µM (inactive); in [4] it was > 46 µM (inactive); in [15] it was 25.1 µM (active); in test [16], 14.1 µM (active); in test [18] it was 31.6 µM (active). Besides, the activity change, negative = inhibition in [12] is -3.63% (inactive); in test [7], 6.74% (inactive). Besides, the activity, negative = inhibition in test [13] is 2.43% (inactive). In addition, the outcome in [5], in test [9] and in test [19] was inactive. Further, the Potency entry in [6] and in [8] was “inactive” each time. Also, the max response in test [7] (setting [20]) amounted to 22.9%; in test [7] (setting [21]) it was 28.1%.
